# Test system: Vero E6 infected with SARS-CoV-2
# Assay: morphology score (similarity to uninfected cells); higher = more like uninfected cells
# Conditions: 24 h
row,SMILES,morphology score
1,CCCC[P+](CCCC)(CCCC)Cc1ccc(NC(=O)[C@H](Cc2ccc3ccccc3c2)N/C(=N/C2CCCCC2)NC2CCCCC2)cc1 (10 µM),0.122
2,OC[C@H]1O[C@H](O[C@]2(CCl)O[C@H](CCl)[C@@H](O)[C@@H]2O)[C@H](O)[C@@H](O)[C@H]1Cl [sucralose] (10 µM),0.0888
3,Cc1cc(C)nc(NS(=O)(=O)c2ccc(NC(=S)NC(=O)COc3ccc(Br)cc3Cl)cc2)n1 (10 µM),0.0709
4,CO[C@@]12[C@H](COC(N)=O)C3=C(C(=O)C(C)=C(N)C3=O)N1C[C@@H]1N[C@@H]12 [mitomycin-C] (10 µM),0.101
5,CCCn1c(=O)c2[nH]c(C3CCCC3)nc2n(CCC)c1=O (10 µM),0.0194
6,CC(=O)NCCCOc1ccc(C(=O)N2CCC(N3C(=O)CCc4ccccc43)CC2)cc1 (10 µM),0.184
7,CC(=O)Oc1cc2c(s1)CCN(C(C(=O)C1CC1)c1ccccc1F)C2 (stereo not given) [prasugrel] (10 µM),0.0783
8,CC1(C)CCC(C)(C)c2c1cc(C(=O)Nc1cc(F)c(C(=O)O)c(F)c1)c(O)c2Cl (10 µM),-0.137
9,CS(=O)(=O)c1cccc(CNc2nc(Nc3ccc4c(c3)CCC(=O)N4)ncc2C(F)(F)F)c1 (0.833333 µM),0.138
10,COc1ccccc1CC(=N)N1C[C@@H]2C(=O)CCC(c3ccccc3)(c3ccccc3)[C@@H]2C1 (10 µM),-0.184
11,CCOC(=O)N1CCC(=C2c3ccc(Cl)cc3CCc3cccnc32)CC1 [loratadine] (10 µM),0.221
12,Cc1c(N(C)CS(=O)(=O)O)c(=O)n(-c2ccccc2)n1C [metamizole] (10 µM),0.141
13,COc1ccncc1C(=O)NC(=O)Nc1ccc(-c2ccccc2)c(C(F)(F)F)c1 [S1P1-agonist-III] (10 µM),-0.0188
14,CCCN1CCN(c2ccc(C(=O)NC3(C(=O)NCC#N)CCCCC3)cc2)CC1 [balicatib] (10 µM),0.59
15,COc1ccc2[nH]cc(C3=CCNCC3)c2c1 (10 µM),0.191
16,CCOC(=O)c1c(C)[nH]c2ccc3c(c12)CN1CCc2cc(OC)ccc2C1O3 (stereo not given) (10 µM),0.729
17,CC(=O)N(O)[C@@H]1c2cc(C#N)ccc2OC(C)(C)[C@H]1O (10 µM),0.477
18,CCn1cc(C(=O)O)c(=O)c2cc3c(cc21)OCO3 [oxolinic-acid] (10 µM),0.162

row,SMILES,morphology score
1,CC(C)(C)c1ccc(CN(Cc2cccc(OCC(=O)O)c2)S(=O)(=O)c2cccnc2)cc1 [evatanepag] (10 µM),-0.0093
2,O=C(O)c1c(Sc2ccccc2)c2cc(Cl)ccc2n1Cc1ccc(Cl)cc1 (10 µM),0.149
3,CCNC(C)CN1CCc2c(c(=O)oc3ccccc23)C1 (stereo not given) (10 µM),0.209
4,CCC/N=C1\S/C(=C\c2ccc(OC[C@H](O)CO)c(Cl)c2)C(=O)N1c1ccccc1C [ponesimod] (10 µM),-0.2
5,CC(=O)c1ccc2c(c1)N(CCCN1CCC(CCO)CC1)c1ccccc1S2 [piperacetazine] (10 µM),0.384
6,CCCCCCCCCCCC(=O)O [lauric-acid] (10 µM),0.185
7,Nc1nc(Nc2ccc(S(N)(=O)=O)cc2)nn1C(=O)c1c(F)cccc1F (0.833333 µM),-0.114
8,Nc1nc(NC2CC2)c2ncn([C@H]3C=C[C@@H](CO)C3)c2n1 (10 µM),0.0446
9,O=C(O)CCCNC(=O)c1cccnc1 [pikamilone] (10 µM),0.0672
10,CN(C)[C@@H]1CCc2[nH]c3ccc(NC(=O)c4ccc(F)cc4)cc3c2C1 (10 µM),0.438
11,COc1nccc(-c2c(-c3ccc(F)cc3)ncn2C2CCNCC2)n1 (10 µM),-0.0202
12,CN(C)CCCC1(c2ccc(F)cc2)OCc2cc(C#N)ccc21 (stereo not given) [citalopram] (10 µM),-0.167
13,Fc1ccc(CN2CCC(Nc3ccc(C(F)(F)F)nn3)CC2)cc1F (10 µM),-0.198
14,Cn1ncnc1COc1nn2c(-c3cc(F)ccc3F)nnc2cc1C(C)(C)C (10 µM),0.166
15,CCc1oc2ccccc2c1C(=O)c1cc(Br)c(O)c(Br)c1 [benzbromarone] (10 µM),0.145
16,CC(C)OC(=O)[C@H](C)N[P@](=O)(CO[C@H](C)Cn1cnc2c(N)ncnc21)Oc1ccccc1 [tenofovir-alafenamide] (10 µM),-0.0883
17,C[C@]12CCC(=O)C=C1CC[C@@H]1[C@@H]2[C@@H](O)C[C@@]2(C)[C@H]1CC[C@]2(O)C(=O)COP(=O)(O)O [hydrocortisone-phosphate] (10 µM),-0.00553
